Assay outcomes: PubChem, Pan Lab, Icahn School of Medicine at Mount Sinai
ROC1-CUL1 inh – blocks human RBX1-Cullin-1 di-ubiquitin formation. 140,000 tested, 0.6% active. in vitro K48 di-Ub FRET, acceptor:donor ratio, 45 min. AID 1347404. P62877+Q13616. inhibition, % at 10 µM; in the data active = inhibition above about 25%
Target sequence (P62877 whole entry, looked up): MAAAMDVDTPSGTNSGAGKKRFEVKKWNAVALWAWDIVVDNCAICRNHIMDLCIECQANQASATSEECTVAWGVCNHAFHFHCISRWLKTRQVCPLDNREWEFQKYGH
Target sequence (Q13616 whole entry, looked up): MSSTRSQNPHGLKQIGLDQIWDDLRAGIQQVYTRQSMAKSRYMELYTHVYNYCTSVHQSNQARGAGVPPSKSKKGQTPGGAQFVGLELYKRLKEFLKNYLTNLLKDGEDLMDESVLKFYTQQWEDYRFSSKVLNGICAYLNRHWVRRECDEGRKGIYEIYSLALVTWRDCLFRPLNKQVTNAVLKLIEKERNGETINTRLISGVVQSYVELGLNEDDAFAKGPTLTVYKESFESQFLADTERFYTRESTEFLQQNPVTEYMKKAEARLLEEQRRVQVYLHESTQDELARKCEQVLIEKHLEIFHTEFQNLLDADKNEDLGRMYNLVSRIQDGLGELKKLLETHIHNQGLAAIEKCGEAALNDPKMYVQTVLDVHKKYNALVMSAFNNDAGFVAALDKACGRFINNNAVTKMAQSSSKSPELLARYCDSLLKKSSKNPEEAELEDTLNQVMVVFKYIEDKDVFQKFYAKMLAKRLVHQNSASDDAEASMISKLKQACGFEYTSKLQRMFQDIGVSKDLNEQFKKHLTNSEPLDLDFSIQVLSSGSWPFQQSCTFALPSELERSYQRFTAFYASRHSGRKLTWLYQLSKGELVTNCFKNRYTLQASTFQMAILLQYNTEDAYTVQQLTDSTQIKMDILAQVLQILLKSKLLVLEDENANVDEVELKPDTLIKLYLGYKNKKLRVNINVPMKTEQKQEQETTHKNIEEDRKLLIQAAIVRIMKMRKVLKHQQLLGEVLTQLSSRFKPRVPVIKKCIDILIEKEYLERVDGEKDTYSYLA
Numbers stand for hits; . = inactive. This is one part of a sample in which hits are shown more often than they occur.

SMILES	ROC1-CUL1 inh
COc1ccc(N2C(=O)C3CCCCN3C2=S)cc1 (configuration not stated)	.
CCOC(=O)Cn1cc(/C=C2\C(=O)NC(=O)N(Cc3ccccc3)C2=O)c2ccccc21	.
Cc1ccccc1/C=C1/SC(=Nc2ccccc2)NC1=O	.
COc1ccc(CCNS(=O)(=O)c2ccc(C)cc2)c(OC)c1OC	.
COc1ccc2nc(Cl)c(-c3nnc4c(Cl)nc5ccccc5n34)cc2c1	.
COC(=O)c1c(C)sc(-c2c(-c3ccc4c(c3)OCCO4)[nH]c3c2c(=O)n(C)c(=O)n3C)c1O	.
COc1ccc(/C=N/NC(=O)c2cc(C34CC5CC(CC(C5)C3)C4)[nH]n2)cc1	.
Cc1cc(-c2n[nH]c(=S)n2Cc2ccccc2)cs1	.
COc1ccc(N=C2NC(=O)/C(=C/c3ccc(OCc4cccc(C(=O)O)c4)c(OC)c3)S2)cc1	.
CCNC(=O)CC1C(=O)N(c2ccc(C)cc2)C(=O)N1Cc1ccc(C)cc1 (configuration not stated)	.
FC(F)(F)c1cc(-c2cccs2)nc2sc3c(=S)nc[nH]c3c12	.
Cc1nc2c(nc1Cl)c(=O)n(C)c(=O)n2C	.
O=C(Nc1ccc(Cl)cc1)C1CCC1	.
CCCc1nn2c(N)c(C=C3C=C(Br)C=CC3=O)c(=O)nc2s1	.
O=C1NC(=Nc2ccc(Br)cc2)S/C1=C\c1ccccc1O	.
O=C1/C(=C\c2cccs2)C(c2ccccc2)=NN1c1ccc(Cl)c(Cl)c1	.
CCOC(=O)c1nn(-c2ccc3c(c2)OCCO3)cc1O	.
O=C(CCCN1CCOC(c2ccccc2)C1)c1ccc(F)cc1 (configuration not stated)	.
COCCN(CC1CCCN(C2Cc3ccccc3C2)C1)C(=O)Cc1cccnc1 (configuration not stated)	.
CC(C)CCNS(=O)(=O)c1ccccc1	.
O=C(N/N=C/c1cc([N+](=O)[O-])ccc1O)c1ccc(C(=O)N/N=C/c2cc([N+](=O)[O-])ccc2O)o1	97.8
O=C(/C=C/C(=O)c1ccccc1)c1ccccc1	26.7
Cc1c(CC(=O)NCc2ccon2)c2c(n1CCc1ccccc1)CCCC2=O	28.9
Clc1ccc(-c2oncc2-c2nnnn2-c2ccccc2)cc1Cl	.
COc1cc(OC)c(NC(=O)CCn2cnc3onc(-c4ccc(F)cc4)c3c2=O)cc1Cl	.
SMILES	ROC1-CUL1 inh
CN=C1CC=CC=C(C(=O)/C=C/c2ccc(C(F)(F)F)cc2)C1=O	.
COc1c(O)cccc1C=Nc1nncs1	.
CC(=O)c1ccccc(OC(=O)c2ccccc2)c1=O	81.0
N#Cc1c(SCC(=O)c2ccc(F)cc2)nc2c(c1-c1cccnc1)CCC2	.
COc1ccc(C(=O)N2CCCC2)c(OC2CCN(Cc3cccc4c3OCO4)CC2)c1	.
CCOC(=O)c1c(C)sc(-c2c(-c3ccc(OC)c(F)c3)[nH]c3c2c(=O)[nH]c(=O)n3C)c1O	32.0
C(=N/Nc1nccs1)/c1cccc(OCc2ccccc2)c1	.
N=C(CC(=O)/C=C/c1ccco1)C(F)(F)F	.
O=C(Nc1ccc2oc(-c3ccc(Cl)cc3)nc2c1)c1ccc2ccccc2c1	.
O=C(Oc1ccccc1C(=O)Oc1ccccc1)c1ccccc1	.
CC(Oc1ccccc1)C(=O)Nc1nc2ccccc2s1 (configuration not stated)	.
C=CCNC1CC(=O)N(c2ccc(OC)cc2)C1=O (configuration not stated)	.
O=C(Nc1ccc([N+](=O)[O-])cc1Br)C1CC1c1ccccc1 (configuration not stated)	.
CC(/C=C/C(=O)c1ccc(C)cc1)=C\c1ccccc1	.
N=c1c2sc3nc(-c4cccs4)cc(C(F)(F)F)c3c2ncn1N	39
COC(=O)c1ccc(C(=O)OC)c(NC(=O)CN(C)C)c1	51
Cc1ccc(COc2ccccc2/C=C2\C(=O)NN(c3ccccc3)C2=O)cc1	.
COc1cc(OC)cc(C(=O)Nc2cccc(-c3cn4ccsc4n3)c2)c1	.
COc1ccc2c(c1)C=Cc1ccccc1O2	.
CCCCNC(=O)c1nnn(-c2ccccc2OC)c1C	.
CCCc1nn2c(=O)cc(COC(=O)c3ccccc3NC(=O)c3ccc(OCC)cc3)nc2s1	.
Cc1nc2c(=O)n(C)c(=O)n(C)c2nc1Cl	71.5
COc1ccc2cc(CNc3ccc(OC)c(OC)c3)c(=O)n(CC(=O)Nc3ccc(C)cc3)c2c1	.
O=C1NC(=Nc2ccc(C(=O)O)cc2)S/C1=C/c1ccccc1OCc1ccccc1	94
O=C(Nc1ccccc1F)C1CCN(Cc2ccccc2)CC1	.
SMILES	ROC1-CUL1 inh
N#C/C(=C\c1ccc(-c2ccc(F)cc2F)o1)c1nc2ccccc2[nH]1	.
Cc1ccc(-n2c(-c3ccccc3)cc(-c3ccccc3)nc2=O)cc1	.
CCOC(=O)Cn1cc(/C=c2\sc3n(c2=O)C(c2ccc(SC)cc2)C(C(=O)OCC)=C(c2ccccc2)N=3)c2ccccc21 (configuration not stated)	.
Cc1cc(C)c2c(n1)sc1nc(SCC(N)=O)c3cccn3c12	.
COc1ccc(OCC(=O)NC(=S)N2CCOCC2)cc1	.
COc1ccc2c(c1)C=C1C(=CC(=O)CC1(C)C)O2	111.5
Fc1ccc(-c2nnc3c(Cl)nc4ccccc4n23)cc1	.
O=C(O)CSc1nnc2c(n1)OC(c1ccc(Cl)cc1)Nc1ccccc1-2 (configuration not stated)	.
Cc1ccc(Nc2c(C(C)C)c(C)c(C#N)c3nc4ccccc4n23)cc1	.
Cc1ccc2c(CC(=O)Nc3ccc(S(=O)(=O)N4CCCC(C)C4)cc3)coc2c1 (configuration not stated)	.
COC(=O)COc1ccc2c(=O)c(Oc3ccccc3)c(C)oc2c1	.
CCOc1ccc(NC(=O)N2CCN3CCCCC3C2)cc1 (configuration not stated)	.
Cc1c(CC(=O)NCC(N)=O)c2c(n1CCc1ccccc1)CCCC2=O	.
O=C1c2cccc3cccc(c23)C(=O)C1Sc1ccccc1	99.5
COc1ccc(CCNC(=S)S)cc1OC	99.1
COc1ccc(-c2cc(C(C)=O)c(C)n2CCC(=O)Nc2cc(C)ccc2OC)cc1	.
COc1cc(/C=C2\C(=O)NC(=O)N(c3cc(C)cc(C)c3)C2=O)cc(Br)c1O	.
CC(C)OCCCNC(=O)Cn1ccc2cc(S(=O)(=O)N3CCCCCC3)ccc21	.
Cc1ccc(NC(=O)/C=C/c2ccco2)cc1F	.
CCOC(=O)c1c(NC(=O)c2ccc(C)cc2)sc2c1CCCCC2	.
CSc1ncnc2c1sc1nc(-c3cccs3)cc(C(F)(F)F)c12	.
CC(=O)c1coc2c1C(=O)c1ccccc1C2=O	33.8
COc1cccc(/C=C2/C(=O)NN(c3ccc(C)cc3)C2=O)c1	.
CN=C1CC=CC=C(C(=O)/C=C/c2ccccc2)C1=O	84.2
COc1cccc(-c2[nH]c3c(c2-c2c(-n4cccc4)n(C)c(=O)[nH]c2=O)c(=O)[nH]c(=O)n3C)c1	.
Cc1ncc(CN2CCCC(CO)(CCc3ccccc3)C2)s1 (configuration not stated)	.
COc1cccc(/C=C2\C(=O)Nc3ccc(Br)cc32)c1	.
CC(C)C(=O)Nc1nc2ccccc2s1	.
